Source: PubChem BioAssay (NCATS)
Inconclusive results are not listed. Activity calls are given as the source filed them. Unless noted, calls come from the whole dose curve; as a rule, active = well fitted curve in the direction sought with a large enough effect; inconclusive = small, poorly fitted or top-dose-only effect, or another doubt; inactive = no such curve, though single readings can be large; an effect the other way counts as inactive or inconclusive.

Assays:
[1] = AP1 Signaling Pathway (AID 357; active = well fitted curve in either direction with a large enough effect, not every such curve was filed as active;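 note: ME-180 reporter cells stimulated with EGF at its EC50 level; % is set by controls: 0 for no effect and ±100 for the full control effect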); details: ME-180 AP-1-bla reporter, EGF-induced, beta-lactamase ratio, 5 h; at 7.69 µM (top of the series) unless noted
Method in brief: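 In this screen, ME-180 cells in Opti-MEM with 0.5% dialyzed FBS received EC50 EGF and compound titrations for 5 h. AP-1 reporter beta-lactamase was detected via CCF4 ratio, giving AC50 for positive and negative modulators.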

[2] = molecular target: Cytochrome P450 1A2 (Homo sapiens) (UniProt P05177); assay: p450-cyp1a2 (AID 410; calls by dose curve;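 note: -100% = full effect of reference inhibitor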)
Sequence of Cytochrome P450 1A2 (Homo sapiens) (P05177 whole entry, looked up): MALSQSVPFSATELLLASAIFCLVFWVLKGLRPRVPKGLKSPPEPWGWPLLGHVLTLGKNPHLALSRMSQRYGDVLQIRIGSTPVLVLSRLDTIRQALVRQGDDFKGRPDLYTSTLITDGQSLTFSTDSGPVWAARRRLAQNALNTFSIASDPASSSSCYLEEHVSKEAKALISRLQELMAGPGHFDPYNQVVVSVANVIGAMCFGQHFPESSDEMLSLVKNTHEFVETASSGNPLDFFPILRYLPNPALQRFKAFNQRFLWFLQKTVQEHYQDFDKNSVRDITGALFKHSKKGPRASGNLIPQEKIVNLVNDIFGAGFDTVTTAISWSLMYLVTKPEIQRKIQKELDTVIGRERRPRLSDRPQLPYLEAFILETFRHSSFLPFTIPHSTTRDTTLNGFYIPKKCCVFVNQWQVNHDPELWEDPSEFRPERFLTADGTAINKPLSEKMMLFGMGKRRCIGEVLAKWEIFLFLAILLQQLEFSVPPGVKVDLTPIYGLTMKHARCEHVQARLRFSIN
Method in brief: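 Read-out is luminescence from luciferin produced by CYP1A2 demethylation of Luciferin-ME (100uM, at Km). Detection reagent stopped the 60 min NADPH-dependent reaction; signals were normalized to 57 uM furafylline.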

[3] = NFAT Signaling Pathway (AID 444; active = well fitted curve in either direction with a large enough effect, not every such curve was filed as active;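 note: carbachol stimulus at about its EC50 of 1 µM final; % is set by controls: 0 for no effect and ±100 for the full control effect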); details: Jurkat NFAT-bla M1, carbachol, beta-lactamase ratio, 5 h; at 7.69 µM (top of the series) unless noted
Method in brief: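 Read-out: CCF4 FRET ratio (460 nm/530 nm) after 1 h RT dye loading, used for %activity and AC50 from titration series. Cells: Jurkat NFAT-β-lactamase/M1 line, treated with compound plus 1 uM carbachol for 5 h, 37 °C.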

[4] = Stat Signaling Pathway (AID 446; active = well fitted curve in either direction with a large enough effect, not every such curve was filed as active;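 note: ME-180 cervical cancer cells given 40 pM IL-6 alongside compound; SIE-controlled beta-lactamase reporter measured as 460/530 nm FRET emission ratio; % is set by controls: 0 for no effect and ±100 for the full control effect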); details: ME-180 (cervical carcinoma) SIE beta-lactamase reporter, IL-6 stimulated, 5 h; at 7.69 µM (top of the series) unless noted
Method in brief: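 Overnight-plated ME-180 cells bearing a STAT Inducible Element beta-lactamase reporter; 5 h co-exposure to compound and 40 pM IL-6; values normalized to 300 pM IL-6 and 125 nM JAK inhibitor controls.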

[5] = molecular target: Glucocorticoid receptor (Homo sapiens) (UniProt P04150); assay: GR-GFP Redistribution (AID 450;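 active = compounds whose dose series gives a full or clear partial fitted curve of increased nuclear translocation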; note: potency is the fitted concentration of half-maximal effect); details: U2OS GR-GFP nuclear translocation, laser cytometry, 2 h
Sequence of Glucocorticoid receptor (Homo sapiens) (P04150 whole entry, looked up, the tested form may be a part): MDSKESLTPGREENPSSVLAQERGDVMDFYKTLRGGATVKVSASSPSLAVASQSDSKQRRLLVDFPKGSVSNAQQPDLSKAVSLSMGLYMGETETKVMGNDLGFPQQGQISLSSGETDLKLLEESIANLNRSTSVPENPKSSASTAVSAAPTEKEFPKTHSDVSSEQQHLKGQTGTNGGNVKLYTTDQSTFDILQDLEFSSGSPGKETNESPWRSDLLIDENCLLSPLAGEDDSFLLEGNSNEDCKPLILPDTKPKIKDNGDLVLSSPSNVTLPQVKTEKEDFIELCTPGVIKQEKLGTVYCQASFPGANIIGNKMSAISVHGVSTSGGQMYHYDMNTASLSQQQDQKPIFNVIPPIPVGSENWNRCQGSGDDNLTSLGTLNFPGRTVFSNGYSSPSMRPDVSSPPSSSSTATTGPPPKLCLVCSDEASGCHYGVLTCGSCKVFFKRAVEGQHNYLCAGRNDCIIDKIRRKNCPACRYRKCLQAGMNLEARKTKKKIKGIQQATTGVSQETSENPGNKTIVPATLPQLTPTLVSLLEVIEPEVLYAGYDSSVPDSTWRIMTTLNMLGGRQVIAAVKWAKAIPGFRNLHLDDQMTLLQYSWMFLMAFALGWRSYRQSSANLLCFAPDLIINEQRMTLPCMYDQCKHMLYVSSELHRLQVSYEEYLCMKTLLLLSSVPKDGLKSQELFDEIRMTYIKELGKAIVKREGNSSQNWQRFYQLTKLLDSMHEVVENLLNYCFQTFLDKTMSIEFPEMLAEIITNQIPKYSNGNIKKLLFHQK

[6] = molecular target: Glucocorticoid receptor (Homo sapiens) (UniProt P04150); assay: GR-EFC Redistribution (AID 451; calls by dose curve; note: potency is the fitted concentration of half-maximal effect); details: CHO-K1 GR-EFC translocation, beta-gal luminescence, 2 h
Method in brief: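 Translocation of GR-ED fusion to nuclear EA restores b-gal, read by luminescence after 1 h room-temperature detection. Engineered CHO-K1 biosensor cells, 1,000/well, exposed 2 h at 37 C to titrations up to 46 uM final.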

[7] = molecular target: 3',5'-cyclic-AMP phosphodiesterase 4B (Homo sapiens) (UniProt Q07343); assay: qHTS Assay for Inhibitors of PDE-IV (AID 607; active = well fitted activation curve with a large enough effect in the main read-out, with a control signal flat, not every such curve was filed as active; note: % of control where 0% means no effect)
Sequence of 3',5'-cyclic-AMP phosphodiesterase 4B (Homo sapiens) (Q07343 whole entry, looked up): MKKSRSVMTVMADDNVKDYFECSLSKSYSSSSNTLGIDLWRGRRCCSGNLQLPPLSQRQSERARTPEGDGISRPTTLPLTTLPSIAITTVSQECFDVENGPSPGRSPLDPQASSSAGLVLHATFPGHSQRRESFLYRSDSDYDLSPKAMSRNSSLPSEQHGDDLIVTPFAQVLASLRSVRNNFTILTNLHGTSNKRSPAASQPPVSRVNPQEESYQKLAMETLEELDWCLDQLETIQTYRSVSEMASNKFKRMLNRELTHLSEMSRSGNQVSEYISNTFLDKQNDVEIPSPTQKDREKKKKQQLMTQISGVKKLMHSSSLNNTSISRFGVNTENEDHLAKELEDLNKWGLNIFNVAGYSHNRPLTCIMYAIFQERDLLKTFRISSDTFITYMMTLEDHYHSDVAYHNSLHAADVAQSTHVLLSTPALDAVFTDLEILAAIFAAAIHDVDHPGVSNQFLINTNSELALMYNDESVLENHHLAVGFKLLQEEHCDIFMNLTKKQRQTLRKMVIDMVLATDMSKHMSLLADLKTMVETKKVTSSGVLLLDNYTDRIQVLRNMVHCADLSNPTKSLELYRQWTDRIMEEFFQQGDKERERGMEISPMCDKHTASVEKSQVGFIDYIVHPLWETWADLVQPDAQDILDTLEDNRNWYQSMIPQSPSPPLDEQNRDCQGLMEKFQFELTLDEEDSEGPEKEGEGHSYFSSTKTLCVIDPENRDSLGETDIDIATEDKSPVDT
Method in brief: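 Live HEK293 cells with a modified cyclic nucleotide-gated (CNG) channel report intracellular cAMP via membrane-potential dye fluorescence (ex 535/em 590 nm). Endogenous PDE-IV was targeted. Compounds were tested at up to 22.9 uM final; RO 20-1724 100 uM served as control.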

[8] = molecular target: Guanine nucleotide-binding protein G(i) subunit alpha-1 (Homo sapiens) (UniProt P63096); assay: qHTS Assay for Inhibitors of RGS12 GoLoco Motif Activity (Green Fluorophore) (AID 879);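 note: 0% = labeled peptide with Gαi1 and full inhibition = labeled peptide alone without protein; negative values mean loss of peptide binding seen as reduced polarization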
Sequence of Guanine nucleotide-binding protein G(i) subunit alpha-1 (Homo sapiens) (P63096 whole entry, looked up): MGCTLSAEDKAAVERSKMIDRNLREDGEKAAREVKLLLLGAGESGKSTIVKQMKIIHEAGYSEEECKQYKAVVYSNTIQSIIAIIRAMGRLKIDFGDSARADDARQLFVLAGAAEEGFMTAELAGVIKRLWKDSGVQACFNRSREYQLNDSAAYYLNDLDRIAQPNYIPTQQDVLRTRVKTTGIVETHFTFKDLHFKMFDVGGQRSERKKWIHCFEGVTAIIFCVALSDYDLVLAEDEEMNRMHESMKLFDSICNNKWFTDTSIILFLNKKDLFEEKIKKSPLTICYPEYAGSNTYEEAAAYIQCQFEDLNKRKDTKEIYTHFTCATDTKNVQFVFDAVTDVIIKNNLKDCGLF
Method in brief: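 A drop in FITC polarization marked displacement of the FITC-tagged RGS12 GoLoco peptide (10 nM) from Gαi1 (50 nM). Compounds were incubated 10 min at room temperature in Tris pH 7.5 buffer containing 150 mM NaCl, 0.1 mM GDP and 0.05% NP40; unlabeled peptide titration served as control.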

[9] = molecular target: Cytochrome P450 3A4 (Homo sapiens) (UniProt P08684); assay: qHTS Assay for Activators of Cytochrome P450 3A4 (AID 885); note: nearly all actives have a fitted effect of over 65% in size
Sequence of Cytochrome P450 3A4 (Homo sapiens) (P08684 whole entry, looked up): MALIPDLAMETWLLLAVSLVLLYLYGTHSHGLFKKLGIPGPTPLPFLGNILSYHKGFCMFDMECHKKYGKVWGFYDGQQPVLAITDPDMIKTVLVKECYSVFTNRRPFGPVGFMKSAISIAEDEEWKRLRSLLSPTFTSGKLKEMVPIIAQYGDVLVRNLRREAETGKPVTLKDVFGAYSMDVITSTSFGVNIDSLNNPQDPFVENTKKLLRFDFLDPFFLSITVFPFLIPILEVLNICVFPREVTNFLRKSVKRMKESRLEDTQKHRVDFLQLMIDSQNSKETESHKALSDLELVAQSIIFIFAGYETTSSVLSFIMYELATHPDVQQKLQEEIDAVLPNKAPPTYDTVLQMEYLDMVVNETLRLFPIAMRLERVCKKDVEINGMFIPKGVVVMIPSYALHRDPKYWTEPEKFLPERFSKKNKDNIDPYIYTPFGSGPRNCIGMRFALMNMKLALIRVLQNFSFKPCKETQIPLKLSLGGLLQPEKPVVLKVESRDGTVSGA
Method in brief: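 Using 20nM recombinant human CYP3A4 in potassium phosphate (200mM), substrate Luciferin-PPXE at 25uM, luminescent luciferin detection followed a 60-min RT NADPH reaction; data scaled to 57 uM ketoconazole.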

[10] = qHTS Assay for Identification of Small Molecule Antagonists for NFkB Signaling Pathway (AID 895; active = well fitted inhibition curve with a large enough effect in the signal ratio, with a control signal flat, not every such curve was filed as active; the % refers to the signal ratio; note: % is set by controls: 0 for no effect and ±100 for the full control effect)
Method in brief: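 Beta-lactamase reporter read-out (460 and 530 nm emission ratio, 405 nm excitation, 2 hrs substrate loading RT) after 5 hr stimulation with 10 pM TNF alpha in compound-treated NFkB-bla ME-180 cells in low-serum medium.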

[11] = qHTS Assay for Identification of Small Molecule Agonists for Thrombopoietin (TPO) Signaling Pathway (AID 917); note: % is set by controls: 0 for no effect and ±100 for the full control effect
Method in brief: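 Quantitative HTS for pathway activators: compounds were pin-transferred onto IL-3-starved Ba/F3 cells expressing human TPO receptor, TPO was added at its EC50 (26 pM final), and after 24 hrs at 37 C reporter luciferase was measured.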

[12] = molecular target: Muscarinic acetylcholine receptor M1 (Rattus norvegicus) (UniProt P08482); assay: qHTS Assay for Antagonists of Acetylcholine Muscarinic M1 Receptor: Kinetic Measurement of Intracellular Calcium Response (AID 943);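 note: Fluo-4 calcium signal as peak divided by basal fluorescence over 4 min; nearly all actives have a fitted effect of over 75% in size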
Sequence of Muscarinic acetylcholine receptor M1 (Rattus norvegicus) (P08482 whole entry, looked up): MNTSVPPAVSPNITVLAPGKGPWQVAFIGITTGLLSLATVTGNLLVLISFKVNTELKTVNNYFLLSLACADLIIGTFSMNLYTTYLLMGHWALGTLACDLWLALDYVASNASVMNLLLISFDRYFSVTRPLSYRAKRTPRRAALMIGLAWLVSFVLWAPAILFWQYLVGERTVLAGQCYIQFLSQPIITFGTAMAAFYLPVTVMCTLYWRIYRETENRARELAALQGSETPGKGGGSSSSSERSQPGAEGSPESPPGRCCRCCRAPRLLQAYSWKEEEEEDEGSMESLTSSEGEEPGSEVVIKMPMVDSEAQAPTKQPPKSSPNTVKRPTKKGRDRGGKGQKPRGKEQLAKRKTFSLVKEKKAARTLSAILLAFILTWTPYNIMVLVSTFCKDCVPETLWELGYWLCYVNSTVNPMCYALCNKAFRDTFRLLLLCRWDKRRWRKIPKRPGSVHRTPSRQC
Method in brief: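 Quantitative HTS in CHO-M1 (rat receptor) cells: 10 min compound exposure ahead of 100 nM carbachol, Fluo-4 fluorescence followed 4 min, value expressed as peak-to-basal ratio.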

[13] = molecular target: Muscarinic acetylcholine receptor M1 (Rattus norvegicus) (UniProt P08482); assay: qHTS Assay for Antagonists of Acetylcholine Muscarinic M1 Receptor: Measurement of IP-One Response (AID 944); note: nearly all actives have a fitted effect of over 75% in size
Method in brief: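 Antagonism was measured as loss of carbachol-driven (EC80) IP1 accumulation in CHO cells carrying rat M1, using a homogeneous IP-One TR-FRET kit read at 620 and 665 nm.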

[14] = molecular target: Pyruvate kinase (Leishmania mexicana) (UniProt Q27686); assay: qHTS Validation Assay for Inhibitors of Leishmania Mexicana Pyruvate Kinase (AID 945);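 note: 0% = DMSO only neutral control wells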
Sequence of Pyruvate kinase (Leishmania mexicana) (Q27686 2-499 E452W): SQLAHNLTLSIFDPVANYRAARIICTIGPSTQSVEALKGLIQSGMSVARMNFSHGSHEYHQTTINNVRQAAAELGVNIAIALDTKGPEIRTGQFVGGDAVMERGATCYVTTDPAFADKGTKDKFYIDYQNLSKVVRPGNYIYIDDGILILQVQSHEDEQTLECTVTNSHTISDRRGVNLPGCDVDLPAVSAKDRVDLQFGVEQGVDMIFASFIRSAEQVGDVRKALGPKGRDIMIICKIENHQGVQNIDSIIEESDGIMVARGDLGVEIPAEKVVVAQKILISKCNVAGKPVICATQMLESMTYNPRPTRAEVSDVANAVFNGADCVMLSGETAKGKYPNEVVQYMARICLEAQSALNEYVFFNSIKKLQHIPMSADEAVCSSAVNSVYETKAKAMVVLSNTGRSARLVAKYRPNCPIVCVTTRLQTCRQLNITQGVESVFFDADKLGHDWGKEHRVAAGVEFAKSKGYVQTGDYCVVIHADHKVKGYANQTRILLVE
Method in brief: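 The enzyme is a highly purified E451W mutant of LmPYK used at 0.2 nM. It converts 0.5 mM PEP and 0.1 mM ADP over 1 h at room temperature; product ATP is quantified by luciferase luminescence relative to DMSO controls.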

[15] = molecular target: Alpha-galactosidase A (Homo sapiens) (UniProt P06280); assay: Counterscreen for Glucocerebrosidase Inhibitors: qHTS Assay for Human alpha-Galactosidase at pH 4.5 (AID 992); note: 0% is about no effect
Sequence of Alpha-galactosidase A (Homo sapiens) (P06280 whole entry, looked up): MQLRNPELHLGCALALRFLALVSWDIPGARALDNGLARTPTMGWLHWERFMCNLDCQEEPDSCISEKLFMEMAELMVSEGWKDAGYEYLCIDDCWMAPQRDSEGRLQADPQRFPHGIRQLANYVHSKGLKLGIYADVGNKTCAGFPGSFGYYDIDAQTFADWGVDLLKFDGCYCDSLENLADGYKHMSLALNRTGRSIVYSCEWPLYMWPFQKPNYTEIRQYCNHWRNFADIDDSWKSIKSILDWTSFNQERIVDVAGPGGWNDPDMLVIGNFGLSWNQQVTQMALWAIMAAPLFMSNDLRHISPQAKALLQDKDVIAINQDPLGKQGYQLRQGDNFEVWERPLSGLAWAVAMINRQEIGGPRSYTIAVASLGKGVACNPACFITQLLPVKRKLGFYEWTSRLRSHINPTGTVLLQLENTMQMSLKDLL
Method in brief: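 Each compound is preincubated briefly with 2 nM enzyme before substrate addition (80 uM); plates then sit 20 min at ambient temperature, are quenched with 1M NaOH/1M glycine, and read fluorometrically.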

[16] = molecular target: alpha-glucosidase (Oryza sativa, rice) (UniProt Q653V4); assay: Counterscreen for Glucocerebrosidase Inhibitors: qHTS Assay for Rice alpha-Glucosidase at pH 5.0 (AID 997);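 note: 0% = full activity with enzyme and -100% = basal without enzyme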
Method in brief: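 Endpoint fluorogenic assay at pH 5.0: compounds (0.7 nM to 77 uM) titrated against 4 nM rice enzyme and 400 uM 4-MU-alpha-glucoside for 20 min at room temperature; NaOH/glycine stop, read ex 365/em 440 nm, Hill-fitted AC50.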

COc1cc([C@H](O)CO)ccc1O
inactive: activity change, negative = inhibition [1] -0.627% [at 38 µM] | Potency [2] | activity change, negative = inhibition [3] 2.95% [at 38 µM] | activity, negative = inhibition [4] 17.1% [at 38 µM] | Potency [5] > 46 µM | Potency [6] > 46 µM | Potency [7] | outcome [8] | Potency [9] | Potency [10] | outcome [11] | Potency [12] | Potency [13] | outcome [14] | outcome [15] | Potency [16]
